# PubChem BioAssay
# Active and inactive are the calls of the source.
# Experiments:
# [1] = small molecules captured by biotinylated probe aFSTL3 – biochemical, small-molecule microarray, fluorescence 635/667, stem cell growth factor project, primary screen (AID 1064); conditions: higher = more signal;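 also: measures binding of the biotinylated anti-FSTL3 antibody to printed compounds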
# [2] = binders from COS7 lysate, DM2A8 probe, primary screen, torsin A project, cell lysate, small-molecule microarray, fluorescence 635/667 (AID 1065); conditions: higher = more signal, COS7 lysate expressing mutant human TOR1A
# [3] = small molecules captured by biotinylated probe aFGF2 – biochemical, small-molecule microarray, fluorescence 635/667, stem cell growth factor project, primary screen (AID 1067); conditions: higher = more signal;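 also: measures binding of biotinylated aFGF2 protein to printed compounds on slides; z-score merges feature fluorescence and signal-to-noise across triplicate slides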
# [4] = small molecules captured by biotinylated probe aFGF10 – biochemical, small-molecule microarray, fluorescence 635/667, stem cell growth factor project, primary screen (AID 1071); conditions: higher = more signal;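 also: score merges 667 nm spot intensity and signal to noise from triplicate slides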
# [5] = biological target: Neurogenic locus notch homolog protein 2 (Homo sapiens) (UniProt Q04721); assay: small molecules binding Notch2 protein – biochemical, small-molecule microarray, 635 nm fluorescence, stem cell growth factors, primary screen (AID 1073); conditions: higher = more signal
# [6] = biological target: Pro-neuregulin-1, membrane-bound isoform (Homo sapiens) (UniProt Q02297); assay: small molecules binding neuregulin-1 protein – biochemical, small-molecule microarray, fluorescence 635/667, psychiatric disease protein project, primary screen (AID 1075); conditions: NRG1 binding, 635 nm fluorescence, higher = more signal;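 also: score combines 667 nm spot fluorescence with signal to noise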
# Pro-neuregulin-1, membrane-bound isoform (Homo sapiens), sequence (Q02297 whole entry, looked up, the tested form may be a part, canonical isoform): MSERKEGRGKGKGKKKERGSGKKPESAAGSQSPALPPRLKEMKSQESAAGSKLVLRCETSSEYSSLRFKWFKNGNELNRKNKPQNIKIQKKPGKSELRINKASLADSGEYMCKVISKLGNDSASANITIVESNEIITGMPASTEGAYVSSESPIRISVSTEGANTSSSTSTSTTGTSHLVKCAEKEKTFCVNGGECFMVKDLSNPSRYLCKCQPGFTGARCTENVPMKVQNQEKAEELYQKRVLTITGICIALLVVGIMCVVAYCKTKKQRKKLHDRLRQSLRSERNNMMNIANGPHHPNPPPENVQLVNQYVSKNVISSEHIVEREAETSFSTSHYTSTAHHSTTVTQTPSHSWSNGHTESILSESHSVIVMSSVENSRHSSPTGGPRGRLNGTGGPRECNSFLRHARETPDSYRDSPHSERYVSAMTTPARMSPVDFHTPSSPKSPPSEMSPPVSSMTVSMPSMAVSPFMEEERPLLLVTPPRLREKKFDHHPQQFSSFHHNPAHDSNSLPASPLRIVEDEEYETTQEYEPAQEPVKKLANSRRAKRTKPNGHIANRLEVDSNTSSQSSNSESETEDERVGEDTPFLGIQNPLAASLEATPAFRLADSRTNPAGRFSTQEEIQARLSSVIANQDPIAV
# [7] = test system: Neuregulin-1 EGF-like domain; assay: small molecules binding NRG1 EGF domain – biochemical, small-molecule microarray, 635 nm fluorescence, primary screen (AID 1081); conditions: higher = more signal;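 also: binding of the protein to compounds printed on small-molecule microarray slides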
# [8] = FRG1 expression reporter modulators in myotubes – cell-based, C2C12 myotubes, firefly/Renilla luciferase, luminescence, FRG1 inhibition for FSHD, primary screen (AID 1084); conditions: FRG1 promoter luciferase, higher = more signal, called active from +8 up or from −8 down
# [9] = small molecules captured by biotinylated probe aFST – biochemical, small-molecule microarray, fluorescence 635/667, stem cell growth factor project, primary screen (AID 1086); conditions: higher = more signal;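 also: score merges 667 nm fluorescence with signal-to-noise of each printed compound spot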
# [10] = binders of probe aHhip on microarray, primary screen, stem cell growth factor project, biochemical, small-molecule microarray, fluorescence 635/667 (AID 1087); conditions: higher = more signal;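 also: score merges spot fluorescence at 667nm with spot signal to noise ratio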
# [11] = test system: PRMT1 (protein arginine N-methyltransferase 1); assay: small molecules binding arginine methyltransferase PRMT1 – biochemical, small-molecule microarray, 635 nm fluorescence, primary screen (AID 1088); conditions: higher = more signal;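 also: binding of Prmt1 protein to compounds spotted on small-molecule microarray slides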
# [12] = growth effects on S. cerevisiae YJM789 – YJM789 clinical isolate, OD600, 24 h, basal, primary screen (AID 1089); conditions: higher = more signal, called active from +8 up or from −8 down;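 also: growth of clinical yeast isolate S. cerevisiae YJM 789 seeded 1000 cells per well; test concentration not given here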
# [13] = S. pombe growth modifiers, basal conditions – strain 972, OD600, 24 h, no modulator, primary screen (AID 1090);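 also: basal condition with compound alone and no growth modifier present; test concentration not given here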; conditions: S. pombe 972 growth, higher = more signal, called active from +8 up or from −8 down
# [14] = budding yeast growth modifiers under rapamycin – strain BY4716, OD600, 96 h, primary screen (AID 1091); also: test concentration not given here; conditions: S. cerevisiae BY4716 + rapamycin, higher = more signal, called active from +8 up or from −8 down
# [15] = biological target: Torsin-1A-interacting protein 2 (Homo sapiens) (UniProt Q8NFQ8); assay: small molecules binding lysate-expressed LULL1 – cell lysate, human LULL1 lysate, 635/667 nm fluorescence, primary screen (AID 1092); conditions: small-molecule microarray, hLULL1 lysate binding, 635 nm fluorescence; higher = more signal;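 also: probe is lysate of COS7 cells overexpressing human LULL1; score merges per-feature 667 nm fluorescence with signal-to-noise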
# Torsin-1A-interacting protein 2 (Homo sapiens), sequence (Q8NFQ8 whole entry, looked up): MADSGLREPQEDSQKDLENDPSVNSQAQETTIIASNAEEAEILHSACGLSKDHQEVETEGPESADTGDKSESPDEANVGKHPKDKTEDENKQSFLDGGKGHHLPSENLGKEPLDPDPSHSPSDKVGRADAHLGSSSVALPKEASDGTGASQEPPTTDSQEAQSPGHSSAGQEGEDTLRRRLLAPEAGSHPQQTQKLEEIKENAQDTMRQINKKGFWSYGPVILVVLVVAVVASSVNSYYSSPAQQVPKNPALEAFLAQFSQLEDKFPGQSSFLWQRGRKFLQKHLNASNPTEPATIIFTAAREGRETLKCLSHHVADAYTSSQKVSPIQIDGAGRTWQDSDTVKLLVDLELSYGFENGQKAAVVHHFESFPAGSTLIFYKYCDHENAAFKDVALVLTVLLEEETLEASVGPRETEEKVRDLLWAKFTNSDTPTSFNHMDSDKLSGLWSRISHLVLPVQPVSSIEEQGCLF
# [16] = optical density change of DRC41 E. coli – strain DRC41, OD650, 24 h, E. coli filamentation project, primary screen (AID 1093);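 also: MC1000 strain lacking acrAB efflux and sulA so SOS filamentation is blocked; test concentration not given here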; conditions: E. coli DRC41 growth, higher = more signal, called active from +8 up or from −8 down
# [17] = probe aLefty2 binding to arrayed compounds – biochemical, biotinylated probe, 635/667 nm fluorescence, primary screen (AID 1094); conditions: small-molecule microarray, higher = more signal;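 also: score merges spot fluorescence near 667 nm with spot signal-to-noise ratio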
# [18] = test system: Noggin (protein binding on small-molecule microarray); assay: small molecules binding Noggin protein – biochemical, 635/667 nm fluorescence, primary screen (AID 1095); conditions: 635 nm fluorescence, higher = more signal;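 also: score merges 667 nm feature fluorescence with signal to noise over triplicate slides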
# [19] = biological target: Neurogenic locus notch homolog protein 3 (Homo sapiens) (UniProt Q9UM47); assay: small molecules binding NOTCH3 protein – biochemical, 635/667 nm fluorescence, primary screen (AID 1096); conditions: small-molecule microarray, 635 nm fluorescence, higher = more signal
# Neurogenic locus notch homolog protein 3 (Homo sapiens), sequence (Q9UM47 whole entry, looked up): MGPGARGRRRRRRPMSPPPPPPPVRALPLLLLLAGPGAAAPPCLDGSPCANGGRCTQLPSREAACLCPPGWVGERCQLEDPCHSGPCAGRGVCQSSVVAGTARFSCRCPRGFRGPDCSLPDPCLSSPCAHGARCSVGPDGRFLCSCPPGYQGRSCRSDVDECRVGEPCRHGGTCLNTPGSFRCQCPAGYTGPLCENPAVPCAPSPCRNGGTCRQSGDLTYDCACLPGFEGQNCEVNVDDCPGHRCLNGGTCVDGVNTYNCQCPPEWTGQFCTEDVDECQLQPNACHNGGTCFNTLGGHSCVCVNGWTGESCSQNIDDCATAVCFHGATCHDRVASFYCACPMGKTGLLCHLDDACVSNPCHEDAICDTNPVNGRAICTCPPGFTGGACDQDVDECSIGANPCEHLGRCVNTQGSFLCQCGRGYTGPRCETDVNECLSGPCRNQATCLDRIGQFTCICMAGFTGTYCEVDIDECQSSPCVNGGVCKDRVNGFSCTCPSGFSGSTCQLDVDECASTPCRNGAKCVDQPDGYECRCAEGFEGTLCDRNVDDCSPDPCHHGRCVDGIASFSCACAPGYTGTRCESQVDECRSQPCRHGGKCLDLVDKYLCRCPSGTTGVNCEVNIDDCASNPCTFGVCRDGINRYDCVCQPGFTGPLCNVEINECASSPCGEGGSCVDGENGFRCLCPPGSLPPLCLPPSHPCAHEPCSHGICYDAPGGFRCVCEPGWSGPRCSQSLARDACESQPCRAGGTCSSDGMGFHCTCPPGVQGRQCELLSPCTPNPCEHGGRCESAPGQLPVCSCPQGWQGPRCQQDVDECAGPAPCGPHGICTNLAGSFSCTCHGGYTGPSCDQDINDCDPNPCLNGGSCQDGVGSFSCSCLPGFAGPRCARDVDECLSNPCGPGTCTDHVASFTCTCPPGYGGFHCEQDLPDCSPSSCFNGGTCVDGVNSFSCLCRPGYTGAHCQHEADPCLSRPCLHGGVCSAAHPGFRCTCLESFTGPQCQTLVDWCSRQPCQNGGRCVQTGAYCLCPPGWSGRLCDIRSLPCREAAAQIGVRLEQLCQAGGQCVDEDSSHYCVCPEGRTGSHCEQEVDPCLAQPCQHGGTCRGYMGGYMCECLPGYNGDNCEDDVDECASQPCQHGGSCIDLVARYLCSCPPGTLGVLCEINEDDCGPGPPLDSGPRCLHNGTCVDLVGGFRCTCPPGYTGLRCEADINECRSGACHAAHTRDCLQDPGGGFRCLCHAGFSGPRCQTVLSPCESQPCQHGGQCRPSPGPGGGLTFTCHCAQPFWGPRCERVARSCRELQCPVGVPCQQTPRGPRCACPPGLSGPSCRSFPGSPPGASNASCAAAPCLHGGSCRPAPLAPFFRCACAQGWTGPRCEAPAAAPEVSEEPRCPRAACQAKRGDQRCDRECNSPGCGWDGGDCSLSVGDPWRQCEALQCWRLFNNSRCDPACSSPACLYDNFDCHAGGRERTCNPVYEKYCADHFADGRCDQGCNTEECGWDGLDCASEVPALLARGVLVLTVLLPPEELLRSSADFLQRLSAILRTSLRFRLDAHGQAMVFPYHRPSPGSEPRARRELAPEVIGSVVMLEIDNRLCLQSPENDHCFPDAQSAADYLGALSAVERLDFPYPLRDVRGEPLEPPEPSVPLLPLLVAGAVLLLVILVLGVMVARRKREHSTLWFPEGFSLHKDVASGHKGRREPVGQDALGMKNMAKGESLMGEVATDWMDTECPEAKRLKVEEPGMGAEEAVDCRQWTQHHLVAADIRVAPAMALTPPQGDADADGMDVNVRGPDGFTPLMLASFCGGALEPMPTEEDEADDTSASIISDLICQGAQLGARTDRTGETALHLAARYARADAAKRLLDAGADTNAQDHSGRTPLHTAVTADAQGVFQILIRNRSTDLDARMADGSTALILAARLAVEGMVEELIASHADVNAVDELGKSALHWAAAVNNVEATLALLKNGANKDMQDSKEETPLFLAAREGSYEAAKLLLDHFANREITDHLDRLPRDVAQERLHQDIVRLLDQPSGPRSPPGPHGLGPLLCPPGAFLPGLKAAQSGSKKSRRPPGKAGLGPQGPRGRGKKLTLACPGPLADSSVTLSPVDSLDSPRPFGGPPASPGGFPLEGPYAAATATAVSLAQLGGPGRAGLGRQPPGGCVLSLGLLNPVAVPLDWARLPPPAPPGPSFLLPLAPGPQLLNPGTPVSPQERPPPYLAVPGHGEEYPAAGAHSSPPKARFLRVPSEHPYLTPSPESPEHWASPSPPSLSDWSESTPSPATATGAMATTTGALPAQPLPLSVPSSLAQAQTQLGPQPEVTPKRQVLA
# [20] = probe aEGFR binding to arrayed compounds – biochemical, biotinylated probe, 635/667 nm fluorescence, primary screen (AID 1097); conditions: small-molecule microarray, higher = more signal;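 also: probe is a biotinylated anti-EGFR antibody binding compounds printed on slides; score combines fluorescence near 667 nm and signal to noise of each spot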
Structure (SMILES),composite z-score [1],composite z-score [2],composite z-score [3],composite z-score [4],composite z-score [5],composite z-score [6],composite z-score [7],z-score [8],composite z-score [9],composite z-score [10],composite z-score [11],z-score [12],z-score [13],z-score [14],composite z-score [15],z-score [16],composite z-score [17],composite z-score [18],composite z-score [19],composite z-score [20]
CCOC(=O)C[C@H]1[C@H](OC(=O)Cc2ccc3c(c2)OCO3)[C@@H](NC(=O)CC(C)C)c2cc(OCCCO)ccc2N1C(=O)Cc1ccc(OC)cc1,-0.244,0.0682,-0.114,0.103,-0.0727,-0.308,0.258,-2.61 (inactive),-0.207,-0.245,0.336,-1.88 (inactive),-0.843 (inactive),-0.733 (inactive),1.09,1.38 (inactive),-0.134,-0.0273,0.0046,-0.111
CC1=C[C@@]2(CO)C(=O)[C@]3(CO3)[C@@H]1[C@H]1[C@]2(C)C=C(CO)C(=O)[C@]12CO2,-0.457,-0.42,-0.0782,0.345,0.31,0.194,0.677,-1.35 (inactive),0.614,0.459,0.295,-1.32 (inactive),-9.27 (active),-0.946 (inactive),0.0091,0.179 (inactive),-0.113,0.177,0.652,-0.276
CC(C)Cc1ccc(CN2CC[C@@H](NC(=O)Nc3ccccc3)C2)cc1,-0.0474,-0.0461,-0.173,0.118,-0.3,-0.54,-0.0603,-0.445 (inactive),-0.275,0.0505,-0.785,-21.2 (active),-21.2 (active),-4.26 (inactive),-0.389,-0.817 (inactive),-0.138,-0.0751,-0.963,-0.0214
O=C1O[C@H](c2ccccc2)[C@H](c2ccccc2)N2[C@H]1[C@@H](C(=O)N1CCN(c3ncccn3)CC1)[C@]1(C(=O)Nc3ccc(C#CC4(O)CCCCCC4)cc31)[C@H]2c1ccc(OCCO)cc1,0.696,0.968,0.0583,1.2,1.52,2.25,1.22,1.8 (inactive),2.45,0.334,1.53,2.89 (inactive),1.42 (inactive),5.4 (inactive),3.79,-0.409 (inactive),1.19,1.68,1.08,0.471
COc1ccc([Si](C)(C)[C@@H]2[C@@H](CC(=O)N3Cc4ccccc4C[C@H]3CO)O[C@]3(C(=O)N(Cc4cccc(N5C(=O)c6cccc7cccc5c67)c4)c4ccccc43)[C@H]2C)cc1,-0.345,0.822,-0.0111,0.659,0.973,0.828,1.04,-1.51 (inactive),0.593,0.0505,1.56,-0.258 (inactive),0.93 (inactive),2.43 (inactive),1.6,-0.342 (inactive),-0.0144,1.08,1.09,0.0276
CCOC(=O)C[C@H]1[C@H](OC(=O)c2cc3ccccc3oc2=O)[C@@H](NC(=O)c2ccc(-c3ccccc3)cc2)c2cc(OCCCO)ccc2N1C(=O)c1ccc2ccccc2n1,-0.494,0.804,-0.0563,0.684,0.652,0.751,1.03,-0.185 (inactive),0.619,-0.0994,1.25,0.443 (inactive),0.394 (inactive),1.14 (inactive),1.92,-0.0642 (inactive),-0.084,0.873,1.05,-0.0531
COC(=O)[C@@]1(Cc2ccccc2)[C@H]2c3cc(C(=O)N(C)C)n(Cc4c(CO)[nH]cc(C)c4=O)c3C[C@H]2CN1C(=O)c1ccccc1,0.268,0.311,0.206,0.528,1.53,1.49,1.38,-0.325 (inactive),0.608,0.0456,0.0795,0.469 (inactive),1.51 (inactive),0.0018 (inactive),3.13,-0.633 (inactive),0.163,-0.38,0.447,0.0288
[N-]=[N+]=NCc1ccccc1[C@@H]1OC(c2ccc(OCCCO)cc2)=N[C@]1(CCS(=O)(=O)c1ccccc1)C(=O)NCC(O)CO (stereo not given in full),0.445,0.92,0.067,0.367,1.53,2,1.23,-0.547 (inactive),0.923,-0.0994,1.54,-1.69 (inactive),-0.741 (inactive),0.897 (inactive),3.85,0.171 (inactive),0.267,1,0.832,-0.0435
O=C1O[C@@H](c2ccccc2)[C@@H](c2ccccc2)N2[C@@H](c3ccc(O)cc3)[C@]3(C(=O)Nc4ccc(C#CC5=CCCCC5)cc43)[C@@H](C(=O)NC[C@H](O)c3ccccc3)[C@H]12,0.135,1.76,-0.0181,0.508,1.52,1.2,1.35,0.754 (inactive),0.398,0.251,1.54,1.31 (inactive),0.18 (inactive),2.89 (inactive),2.55,1.24 (inactive),-0.0916,1.22,1.07,0.12
O=C1N(Cc2ccccc2)Cc2ccccc2[C@@H]2OC(c3ccc(OCCCO)cc3)=N[C@]12CCS(=O)(=O)c1ccccc1,0.184,-0.0546,0.0247,0.379,1.28,1.48,1.32,-3.35 (inactive),0.297,-0.171,1.57,1.01 (inactive),1.41 (inactive),14.9 (active),2.96,0.0267 (inactive),0.228,0.49,0.763,0.209
